Reference: PubChem BioAssay (NCI)
The panel holds about 83,000 compounds, 20% with a hit somewhere; the sample as a whole holds those more often.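 96-well plates, one dose, 48 hours. Percent growth reported; active if below 10.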 Values without a mark were called inactive. Active and inactive are the calls of the source.

Key:
Assay in all cases: NCI-60 one-dose screen, 48 h (100 = growth as untreated, 0 = no growth, -100 = all killed)
Details in all cases: 10 µM unless noted
[1] = test system: HCT-15 colon
[2] = test system: HT29 colon
[3] = test system: SNB-75 CNS
[4] = test system: SNB-19 CNS
[5] = test system: U251 CNS
[6] = test system: PC-3 prostate
[7] = test system: SK-MEL-5 melanoma
[8] = test system: UACC-62 melanoma
[9] = test system: LOX IMVI melanoma
[10] = test system: SK-MEL-28 melanoma
[11] = test system: SK-MEL-2 melanoma
[12] = test system: EKVX NSCLC
[13] = test system: SN12C renal
[14] = test system: UO-31 renal
[15] = test system: TK-10 renal
[16] = test system: ACHN renal
[17] = test system: CAKI-1 renal
[18] = test system: CCRF-CEM leukemia
[19] = test system: MOLT-4 leukemia

Cn1c2ccccc2c2c3c(c4c5ccccc5n(C)c4c21)C(=O)OC3
growth [1]: 96.7% | growth [2]: 105% | growth [3]: 68.1% | growth [4]: 92.7% | growth [5]: 104% | growth [6]: 90.6% | growth [7]: 93.5% | growth [8]: 88.6% | growth [9]: 88.2% | growth [10]: 120% | growth [11]: 107% | growth [12]: 88.1% | growth [13]: 92.3% | growth [14]: 61% | growth [15]: 135% | growth [16]: 87.3% | growth [17]: 82.6% | growth [18]: 98.4% | growth [19]: 89.7%

O=[N+]([O-])c1cc(Br)c2cccc3c2c1CC3
growth [1]: 100% | growth [2]: 108% | growth [3]: 100% | growth [4]: 98.7% | growth [5]: 99.8% | growth [6]: 96.2% | growth [7]: 102% | growth [8]: 89% | growth [9]: 109% | growth [10]: 106% | growth [11]: 118% | growth [12]: 109% | growth [13]: 101% | growth [14]: 90.8% | growth [15]: 110% | growth [16]: 110% | growth [17]: 95.3% | growth [18]: 99.9% | growth [19]: 104%

O=C(N/N=C/c1ccc(Oc2ccccc2)cc1)c1cnn2c1NC(c1ccccc1)C2 (stereo unspecified)
growth [1]: 33.9% | growth [2]: 65.8% | growth [3]: 76.8% | growth [4]: 61% | growth [5]: 48.1% | growth [6]: 46.7% | growth [7]: 41.5% | growth [8]: 6.85% (active) | growth [9]: 57.2% | growth [10]: 56.2% | growth [11]: 4.54% (active) | growth [12]: 77.6% | growth [13]: 71.8% | growth [14]: 60.7% | growth [15]: 66.8% | growth [16]: 35.2% | growth [17]: 33.6% | growth [18]: 67.5% | growth [19]: 75.1%

Cc1ccc(-c2[nH][nH]c(=O)c2-c2nc3ccccc3s2)cc1
growth [1]: 99.1% | growth [2]: 104% | growth [3]: 79.4% | growth [4]: 97.9% | growth [5]: 103% | growth [6]: 96.9% | growth [7]: 102% | growth [8]: 95.9% | growth [9]: 95.7% | growth [10]: 111% | growth [11]: 108% | growth [12]: 97.4% | growth [13]: 98.7% | growth [14]: 78.7% | growth [15]: 107% | growth [16]: 97.3% | growth [17]: 88.7% | growth [18]: 93.3% | growth [19]: 100%

CCNC(=O)Oc1ccc(/C(=C(\C)c2ccccc2)c2ccc(OCCN(CC)CC)cc2)cc1
growth [1]: 16.5% | growth [2]: 15.3% | growth [3]: 78.5% | growth [4]: 86.9% | growth [5]: 68.2% | growth [6]: 70.8% | growth [7]: 34.4% | growth [8]: 59.1% | growth [9]: 65.3% | growth [10]: 63.3% | growth [11]: 97.6% | growth [12]: 96% | growth [13]: 82.1% | growth [14]: 61.6% | growth [15]: 95.6% | growth [16]: 102% | growth [17]: 59.3% | growth [18]: 84% | growth [19]: 76.2%

COc1cc2nc(-c3ccc(C(F)(F)F)cc3)cc(OCCCN3CCOCC3)c2cc1OC
growth [1]: 7.76% (active) | growth [2]: 17.4% | growth [3]: -9.47% (active) | growth [4]: 61% | growth [5]: 42.6% | growth [6]: 42.1% | growth [7]: -33.1% (active) | growth [8]: -26.1% (active) | growth [9]: -82.1% (active) | growth [10]: 42.1% | growth [11]: 47.4% | growth [12]: 61.6% | growth [13]: 41.3% | growth [14]: 33% | growth [15]: 96.6% | growth [16]: 34.3% | growth [17]: -13.1% (active) | growth [18]: 37.5% | growth [19]: 44.9%

CNC(=O)c1cccc(Cn2nc(C)c(NC(=O)c3ccc(COc4ccc(C(F)(F)F)cc4C)cc3)c2C)n1
growth [1]: 49.4% | growth [2]: 42% | growth [3]: 80.9% | growth [4]: 47.8% | growth [5]: 44.7% | growth [6]: 34.6% | growth [7]: -6.19% (active) | growth [8]: 63% | growth [9]: 55.2% | growth [10]: 70.5% | growth [11]: 50.5% | growth [12]: 37.5% | growth [13]: 59.8% | growth [14]: 50.8% | growth [15]: 56.2% | growth [16]: 54.9% | growth [17]: 46.4% | growth [18]: 60.2% | growth [19]: 29.6%

CCN1CCN(CCNc2nccc(-c3c(-c4cccc(OC)c4)nc4occn34)n2)S1(=O)=O
growth [1]: 102% | growth [2]: 50.3% | growth [3]: 112% | growth [4]: 113% | growth [5]: 113% | growth [6]: 96.9% | growth [7]: 60.5% | growth [8]: 27.5% | growth [9]: 76.6% | growth [10]: 47.3% | growth [11]: 93.6% | growth [12]: 90.9% | growth [13]: 95.6% | growth [14]: 91.9% | growth [15]: 128% | growth [16]: 84.9% | growth [17]: 78.1% | growth [18]: 117% | growth [19]: 89%

COc1ccccc1NS(=O)(=O)c1cccc(C(=O)Nc2ccc(Br)cc2)c1
growth [1]: 37.8% | growth [2]: 46.6% | growth [3]: 65.9% | growth [4]: 53.4% | growth [5]: 62% | growth [6]: 25.4% | growth [7]: -31.7% (active) | growth [8]: 32.1% | growth [9]: 42.4% | growth [10]: 62.9% | growth [11]: 57.7% | growth [12]: 20.1% | growth [13]: 51.8% | growth [14]: 27.3% | growth [15]: 61.5% | growth [16]: 46.2% | growth [17]: 27.5% | growth [18]: 40.1% | growth [19]: 26.8%
